Shown is part of a subset that was picked to be rich in hits.
Pf Dd2 inh – Plasmodium falciparum Dd2 growth inhibition; actives 4.3% (n = 120,000); Potency, µM (highest dose often 28.9 µM), for inactives: at the top dose activity, negative = inhibition, actives largely listed as inhibitors; P. falciparum Dd2 growth, SYBR Green, 72 h; active means well fitted inhibition curve with a large enough effect;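 further: plate controls were DMSO vehicle for no effect and reference drug for full effect; nearly all actives have a fitted effect of over 65% in size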
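Readout: SYBR Green fluorescence, 485 nm excitation, 535 nm emission, after ~16 h lysis at 37C. Before that, Dd2-infected red cells (2.5% hematocrit) grew 72 h with compound, 29 uM top final concentration.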
Active calls of the source: *; i = inactive; [ ] = dose if it differs, or a comment. Potency means the concentration at half of the fitted maximal effect.

SMILES | Pf Dd2 inh
O=C(NCc1cccc(F)c1)c1ccc2c(c1)CC(=O)N2Cc1ccccc1 | i
C[C@@H](NC(=O)C1=C[C@@H](NC(=O)CC(C)(C)C)[C@@H](O)[C@H](O)C1)C(N)=O | 25.0%[44.1 µM]
CSCC(=O)N1CC[C@H](NC(=O)Nc2ccc(F)cc2F)[C@H]1C(=O)N[C@@H](Cc1cccs1)C(N)=O | 11.8%
CC1(c2ccccc2)N(Cc2ccccc2C#N)C(=O)OC12CCN(C(=O)c1ccc(F)cc1)CC2 (configuration not stated) | i
COCCOC1CCOC2(CCN(C(=O)c3ccc(OC)c(OC)c3)CC2)C1 (configuration not stated) | i
Cc1cnc(CC2CCN(C(=O)Nc3ccccc3F)C2)n1C(C)C (configuration not stated) | i
CC1=C[C@@H](CNC(=O)Cn2cnnn2)[C@H](C(C)C)C[C@H]1Cc1nc2ccc(C)cc2[nH]1 | i
COc1ccc(C(=O)N2CCC3(CC2)C(OC)CN3c2cccc(F)c2)c(OC)c1 (configuration not stated) | -28.0%
CC(=O)c1ccc(N2CCN(C(=O)CCCCn3c(=O)[nH]c4ccccc4c3=O)CC2)cc1 | 5.62µM*
CCOC(=O)c1c(S(=O)(=O)N2CCCC(C(=O)N3CCN(c4cc(C)ccc4C)CC3)C2)c(C)n(C)c1C (configuration not stated) | 1µM*
O=C(CN1CCCc2nc(C3CC3)ncc2C1=O)NCCc1c[nH]c2ccccc12 | 10µM*
Cc1cccc(-c2nc(CN3CCC(C(=O)N4CCc5nc6cc[nH]n6c(=O)c5C4)CC3)c(C)o2)c1 | -7.7%[5.79 µM]
COc1ccc2c(CNCCc3cccs3)c(C(=O)O)n(Cc3ccc(F)cc3Cl)c2c1 | i
CCOC(=O)c1c(NC(=O)CS(=O)(=O)c2ccc(C)cc2)sc2c1CCC(C)C2 (configuration not stated) | 42.1%
COc1cccc(-n2c(=O)c3c4c(sc3n(Cc3ccc(F)cc3Cl)c2=O)CCCC4)c1 | 12.7%
CCN1C(=O)COC[C@@H]1[C@H](O)c1ccc(NC(=O)c2ccnc(Cl)c2)cc1 | -6.0%[44.1 µM]
CCOc1ccc(Nc2oc(/C=C/c3ccc(OC)c(OC)c3)nc2C#N)cc1 | i
Cc1ccc(C)c(N2CCN(C(=O)c3ccc4c(=O)n(CCc5ccccc5)c(=O)[nH]c4c3)CC2)c1 | -24.4%
COc1ccc(C(=O)NC[C@@H]2C=C(C)[C@H](CC(=O)N3CCN(C(C)=O)CC3)C[C@H]2C(C)C)cc1 | -16.5%
CC(C)NC(=O)CCC[C@@H]1[C@H]2CCCN3CCC[C@@H](CN1Cc1ccccc1)[C@@H]23 | i
Cn1cc(-c2cnc3[nH]cc(CC(=O)NCc4ccncc4)c3c2)cn1 | 3.98µM*
O=C(CN1CCCc2nc(C3CC3)ncc2C1=O)NCc1cccs1 | -18.7%
COc1cccc([S+](=O)([O-])N2CC3ON=C(C(=O)O)C3C2)c1 (configuration not stated) | 5.0%
CC(=O)N1Cc2ccccc2CC2(CCCN(CC3CCNC3)C2)C1 (configuration not stated) | -3.6%
Cc1nc2c(C(=O)NCCc3ccccc3)c[nH]n2c(=O)c1Cc1ccc(F)cc1Cl | 17.6%
SMILES | Pf Dd2 inh
CC(C)NC(=O)[C@@H]1C[C@H](N)CN1S(=O)(=O)c1ccc2c(c1)OCCN2C | -20.0%
CN1C[C@H](NCc2ccc(F)cc2)CCC[C@@H](C(=O)NC2CCOCC2)CC1=O | i
O=C(Nc1ccc2oc(-c3ccccc3)nc2c1)C1CCN(c2cnn(Cc3ccccc3)c(=O)c2)C1 (configuration not stated) | 2.51µM*
NS(=O)(=O)c1ccc(CCNc2nc3c(-c4cccc(F)c4)nnn3c3ccc(Cl)cc23)cc1 | 11.2µM*
Cc1cnc(CC2CCN(S(=O)(=O)c3ccc(C#N)cc3)C2)n1C1CC1 (configuration not stated) | 10µM*
COCCNC(=O)CC(c1ccccc1OC)c1cn(C)c2ccccc12 (configuration not stated) | i
COc1cccc(NC(=O)COc2ccc(-c3nnc4n3CCCC4)cc2)c1 | 2.82µM*
CCNC(=O)N1Cc2[nH]cnc2C[C@H]1C(=O)NCc1ccccc1 | -12.5%[44.1 µM]
Cc1ccc(C2=CC(c3c(F)cccc3Cl)n3ncnc3N2)cc1C (configuration not stated) | 3.1%
CC(C)CCNC(=O)C1CC(=O)N(c2n[nH]c3cccc(F)c23)C1 (configuration not stated) | 3.7%
COc1ccc(-c2ccccc2NC(=O)C2CCCN(Cc3cnc(SC)nc3)C2)cc1 (configuration not stated) | -25.4%
CC1CCCN(Cc2c(O)ccc3c(=O)c(-c4ccc(Cl)cc4)c(C(F)(F)F)oc23)C1 (configuration not stated) | 0.708µM*
COc1ccc([C@H]2C[C@@H](O)[C@@H](O)[C@@H]2NCc2cnn(C)c2)cc1 | i
COc1cccc(CN2CCNc3cnc(Nc4ccccc4)cc3C2)c1 | i
CCc1cc(=O)n(CC(=O)Nc2cccc(C(C)=O)c2)c(N2CCOCC2)n1 | i
COc1cc2c(cc1OC)CN(C1CCCN(Cc3c(O)cccc3OC)C1)CC2 (configuration not stated) | 10µM*
CC1=C(C(=O)Nc2ccc(C)cc2C)C(c2cccn2C)n2ncnc2N1 (configuration not stated) | 10.2%
CCOCC(=O)N1C[C@@H](CO)[C@H](c2ccccn2)C1 | 41.6%
O=C(C1CC1)N1CCCCCCn2c(nnc2-c2ccc(F)cc2)CC1 | -14.7%
O=C(Nc1ccccc1)O[C@H]1COCCN(c2nc3ccccc3o2)C1 | -1.3%[44.1 µM]
COc1ccccc1CC(=O)Nc1cnc(-c2cccc(Cl)c2)nc1 | i
Cc1c(CN2CCC(c3nnc(CN(C)C)n3C)CC2)cc(C#N)n1C | -5.6%
CC(=O)N[C@@H]1CCC[C@@H](C(=O)NCc2cc(C)on2)CC(=O)N(C)C1 | 35.9%[44.1 µM]
Cc1cc(C)n(CC(=O)NCc2cc(N3CCOCC3)ncn2)c(=O)n1 | -5.6%
CC(C)(C)NC(=O)CCSc1nc(-c2ccc3c(c2)OCO3)cc(C(F)(F)F)n1 | i
SMILES | Pf Dd2 inh
O=C(c1ccc(F)cc1)N1CCC2(CC1)CC(N(Cc1ccccc1)C1CC1)CCO2 (configuration not stated) | -10.2%
O=C1Nc2ccccc2CC12CCCN(Cc1ccncc1)C2 (configuration not stated) | -20.6%
O=C(NC[C@H]1OC[C@@H](N(Cc2ccccc2)Cc2ccccc2)[C@@H]1O)Nc1ccccc1 | i
O=C(Cc1ccsc1)N1CCCC(Cc2nc(C3CCOCC3)no2)C1 (configuration not stated) | -23.0%
COCCn1c(SCC(=O)c2ccc(C)cc2C)nc2cc(C(=O)NC3CCCC3)ccc2c1=O | 17.2%
Cc1cc(Cl)ccc1OCC(=O)N1CCC(c2n[nH]c(=O)n2-c2ccccc2)CC1 | i
COC(=O)CNC(=O)c1nc(-c2cccc(C(F)(F)F)c2)c2cnccn12 | 15.7%
Cc1cc(C)c(Cn2c3ccccc3c3cnn(CC(=O)NC4CCCCCC4)c(=O)c32)c(C)c1 | 8.9%
COCCOc1cc(=O)n2c(c1C(=O)NC1CCCCCC1)CCOCC2 | i
CCn1cc2nc(SCc3cccc(C(F)(F)F)c3)n(Cc3ccc(C)cc3)c(=O)c2n1 | 10µM*
COc1ccc2[nH]cc(CCNC(=O)Nc3cccc(F)c3)c2c1 | 4.2%
COc1ccc(Cl)cc1C(=O)NCC(c1ccc(N(C)C)cc1)N1CCOCC1 (configuration not stated) | 33.0%[5.79 µM]
COc1ccc(N2CC(c3noc(-c4cc(F)ccc4F)n3)CC2=O)cc1 (configuration not stated) | 67.4%
CCCC(=O)N1CCC2CC(=O)NCCC2C1 (configuration not stated) | 11.8%[44.1 µM]
CN(C)c1nccnc1OC1CCN(C(=O)CCCc2ccccc2)C1 (configuration not stated) | -23.5%
Cc1ccc(S(=O)(=O)N2CCCC(Cn3cnc4cccnc43)C2)c(C)c1 (configuration not stated) | i
Cc1cccc(NC(=O)C2CCCN(S(=O)(=O)c3cccc4nonc34)C2)c1 (configuration not stated) | 42.1%
CCn1ncc(CN(C)C(=O)c2c(C)oc3c2CN(Cc2ccc(OC)cc2)CC3)c1C | 11.2µM*
CN1[C@@H](CCC(=O)NCc2ccc(F)cc2)CNC(=O)[C@@H]2[C@H]1CCN2Cc1ccc(O)cc1 | -23.2%
COc1ccc(Cn2c(CCC(=O)Nc3ccc(C)cc3)nc3cccnc32)cc1 | 10µM*
CCc1noc(-c2cn(C3CCN(C(=O)c4ccc(OC)cc4)CC3)nn2)n1 | i
CCCNC(=O)N1CCC(Cn2c(C)cnc2C2CCOCC2)CC1 | -4.9%
